# A number with no mark means an inactive call. This is one part of the list. Active and inactive are the calls of the source.
# How the values were obtained:
# [1] = molecular target: Potassium voltage-gated channel subfamily KQT member 2 (Rattus norvegicus) (UniProt O88943); assay: potentiators of retigabine-insensitive KCNQ2 W236L, mechanism study for KCNQ2 potentiator project, cell-based, rat KCNQ2 W236L, CHO, automated patch clamp (AID 2558); conditions: at 25 µM; outcome: automated patch clamp current
# [2] = thallium flux activation in parental CHO cells, counter-screen for KCNQ1 potentiator project (AID 493006;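 active = duplicate-averaged activation above buffer control mean plus 5 SD of those controls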;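 also: fluorescence ratio of max minus min over baseline after K+ and Tl+ depolarization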); conditions: parental CHO-K1 cells, FluxOR thallium flux, at 10 µM; hits give high values
# [3] = molecular target: Potassium voltage-gated channel subfamily KQT member 1 (Homo sapiens) (UniProt P51787); assay: KCNQ1 potassium channel potentiators, confirmation, FluxOR thallium flux, CHO cells, duplicates (AID 493007;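 active = potentiation averaged over duplicate wells exceeding buffer-only control mean by more than 3 SD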;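 also: 0% = buffer-only wells and 100% = R-L3 activator control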); conditions: KCNQ1 cell line, FluxOR thallium flux fluorescence, at 10 µM; hits give high values, % of reference activator effect, buffer zero
# [4] = molecular target: Potassium voltage-gated channel subfamily KQT member 2 (Rattus norvegicus) (UniProt O88943); assay: rat KCNQ2 channel potentiation, selectivity assay for KCNQ1 potentiator project, KCNQ2-CHO-K1 cells (AID 493009;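 active = mean duplicate potentiation above the buffer control mean plus 5 SD of buffer wells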;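 also: assay conditions were tuned for KCNQ1 rather than KCNQ2 modulators; signal is max minus min fluorescence divided by baseline after thallium stimulus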); conditions: FluxOR thallium flux fluorescence, at 10 µM; hits give high values, scaled: buffer 0, activator control 100
# [5] = molecular target: Potassium voltage-gated channel subfamily KQT member 1 (Homo sapiens) (UniProt P51787); assay: KCNQ1 channel current potentiators, confirmation, orthogonal assay for KCNQ1 potentiator project, IonWorks patch clamp, KCNQ1-CHO cells (AID 493184;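 active = current rise at least 3 SD above the untreated control mean in each of two repeat wells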); conditions: automated patch clamp current, at 10 µM; hits give high values
# [6] = molecular target: Inward rectifier potassium channel 2 (Mus musculus) (UniProt P35561); assay: PubChem AID 2345; conditions: HEK293 Kir2.1, FluxOR thallium flux fluorescence; at 10 µM; hits give high values;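 also: 0% = vehicle mean plus 3 SD and 100% = vehicle minus no-stimulus blank window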
# [7] = molecular target: Short transient receptor potential channel 4 (Mus musculus) (UniProt Q9QUQ5); assay: mouse TRPC4 membrane potential modulation by TRPC6 hits, confirmation, selectivity assay for TRPC6 inhibitor project, cell-based, second specificity screen, HEK293 TRPC4/mu-opioid (AID 2776;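 active = compounds whose fluorescence signal differed from control wells by over 3 SD, either direction, in both duplicate plates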); conditions: HEK293 TRPC4/MOR, membrane potential dye fluorescence, at 10 µM, channel activated by saturating DAMGO dose; hits give high values
# [8] = tested on: transient receptor potential cation channel C4 (TRPC4), mouse; assay: mouse TRPC4 modulation by TRPC6 hits, confirmation, selectivity assay for TRPC6 inhibitor project, cell-based, HEK293 TRPC4/mu-opioid, membrane potential dye (AID 2777;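 active = rise or fall in signal beyond 3 SD of buffer-only wells in both replicate plates, either sign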;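 also: integrated kinetic ratio of fluorescence range over baseline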); conditions: membrane potential fluorescence, at 10 µM
# [9] = nonspecific membrane potential effects, parental HEK293, confirmation, counter-screen for TRPC6 inhibitor project, cell-based, second counter screen (AID 2779;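 active = membrane potential signal moving either way by over 3 SD of the maximum-effect control, in both duplicate plates, meaning non-specific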); conditions: parental HEK293 membrane potential dye fluorescence; at 10 µM; maximal acetylcholine challenge after compound addition
# [10] = membrane potential modulation in parental HEK293, confirmation, counter-screen for TRPC6 inhibitor project, cell-based (AID 2780;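 active = membrane potential signal shifting up or down by more than 3 SD of buffer-only wells, on both duplicate plates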;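 as to membrane potential signal change: plate controls were buffer EC0 wells for no effect and acetylcholine ECmax wells for full effect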); conditions: parental HEK293 membrane potential dye fluorescence; at 10 µM
# [11] = molecular target: Short transient receptor potential channel 6 (Mus musculus) (UniProt Q61143); assay: mouse TRPC6 channel inhibitors, confirmation, HEK293 cells, membrane potential dye, duplicate (AID 488960;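 active = fluorescence ratio falls more than 5 SD below the full-stimulation control mean, in both duplicate runs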;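 as to inhibition: integrated fluorescence ratio of peak minus minimum over baseline after agonist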); conditions: ACh-evoked depolarization, at 10 µM; hits give high values
# [12] = molecular target: Short transient receptor potential channel 6 (Mus musculus) (UniProt Q61143); assay: mouse TRPC6 channel activators, confirmation, HEK293 cells, membrane potential dye, duplicate (AID 488961;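 active = ratio signal rise beyond 5 SD above unstimulated control wells' mean, seen in both duplicate runs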); conditions: HEK293-TRPC6 membrane potential dye fluorescence, FDSS, at 10 µM; hits give high values
# Short transient receptor potential channel 4 (Mus musculus), sequence (Q9QUQ5 whole entry, looked up): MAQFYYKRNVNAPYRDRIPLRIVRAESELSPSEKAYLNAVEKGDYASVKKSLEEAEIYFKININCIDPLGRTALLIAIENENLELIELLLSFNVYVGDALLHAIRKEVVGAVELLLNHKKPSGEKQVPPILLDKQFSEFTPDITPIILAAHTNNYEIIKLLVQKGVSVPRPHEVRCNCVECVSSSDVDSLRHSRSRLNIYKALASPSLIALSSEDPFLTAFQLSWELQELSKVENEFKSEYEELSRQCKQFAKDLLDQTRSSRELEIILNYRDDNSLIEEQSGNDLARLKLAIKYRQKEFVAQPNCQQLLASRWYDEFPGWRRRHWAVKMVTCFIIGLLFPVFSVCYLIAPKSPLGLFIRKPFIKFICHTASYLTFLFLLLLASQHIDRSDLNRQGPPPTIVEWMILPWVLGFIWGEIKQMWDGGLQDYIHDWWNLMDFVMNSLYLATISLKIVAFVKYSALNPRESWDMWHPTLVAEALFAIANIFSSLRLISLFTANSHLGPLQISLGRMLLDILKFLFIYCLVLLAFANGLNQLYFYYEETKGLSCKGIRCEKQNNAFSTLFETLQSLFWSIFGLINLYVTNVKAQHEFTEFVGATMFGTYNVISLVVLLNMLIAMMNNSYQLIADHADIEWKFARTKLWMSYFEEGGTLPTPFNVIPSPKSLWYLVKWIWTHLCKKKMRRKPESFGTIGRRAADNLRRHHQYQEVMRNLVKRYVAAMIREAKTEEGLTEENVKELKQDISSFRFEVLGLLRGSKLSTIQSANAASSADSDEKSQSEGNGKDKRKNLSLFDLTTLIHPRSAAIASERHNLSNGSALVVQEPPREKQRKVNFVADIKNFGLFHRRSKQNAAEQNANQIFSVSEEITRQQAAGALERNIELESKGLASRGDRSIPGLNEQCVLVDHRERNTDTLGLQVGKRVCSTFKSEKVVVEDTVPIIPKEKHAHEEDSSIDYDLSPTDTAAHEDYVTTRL
# Potassium voltage-gated channel subfamily KQT member 1 (Homo sapiens), sequence (P51787 whole entry, looked up): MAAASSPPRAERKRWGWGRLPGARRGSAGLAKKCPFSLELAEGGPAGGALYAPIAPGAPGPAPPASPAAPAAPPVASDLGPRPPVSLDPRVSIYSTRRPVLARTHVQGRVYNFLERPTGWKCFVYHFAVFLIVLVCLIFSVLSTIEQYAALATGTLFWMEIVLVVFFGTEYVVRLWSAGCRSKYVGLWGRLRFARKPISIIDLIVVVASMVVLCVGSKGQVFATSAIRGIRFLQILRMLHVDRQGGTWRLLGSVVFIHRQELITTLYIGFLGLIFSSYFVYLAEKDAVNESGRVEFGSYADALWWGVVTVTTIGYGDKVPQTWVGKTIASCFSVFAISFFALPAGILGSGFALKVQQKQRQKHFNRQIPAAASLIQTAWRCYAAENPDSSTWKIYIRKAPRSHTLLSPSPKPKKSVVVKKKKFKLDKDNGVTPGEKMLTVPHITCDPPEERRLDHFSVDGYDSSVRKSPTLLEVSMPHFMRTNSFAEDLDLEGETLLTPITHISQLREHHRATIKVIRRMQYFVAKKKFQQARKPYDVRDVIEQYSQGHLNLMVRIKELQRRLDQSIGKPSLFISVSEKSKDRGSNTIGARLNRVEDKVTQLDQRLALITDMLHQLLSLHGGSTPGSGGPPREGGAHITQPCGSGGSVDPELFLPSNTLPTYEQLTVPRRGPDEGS
# Short transient receptor potential channel 6 (Mus musculus), sequence (Q61143 whole entry, looked up): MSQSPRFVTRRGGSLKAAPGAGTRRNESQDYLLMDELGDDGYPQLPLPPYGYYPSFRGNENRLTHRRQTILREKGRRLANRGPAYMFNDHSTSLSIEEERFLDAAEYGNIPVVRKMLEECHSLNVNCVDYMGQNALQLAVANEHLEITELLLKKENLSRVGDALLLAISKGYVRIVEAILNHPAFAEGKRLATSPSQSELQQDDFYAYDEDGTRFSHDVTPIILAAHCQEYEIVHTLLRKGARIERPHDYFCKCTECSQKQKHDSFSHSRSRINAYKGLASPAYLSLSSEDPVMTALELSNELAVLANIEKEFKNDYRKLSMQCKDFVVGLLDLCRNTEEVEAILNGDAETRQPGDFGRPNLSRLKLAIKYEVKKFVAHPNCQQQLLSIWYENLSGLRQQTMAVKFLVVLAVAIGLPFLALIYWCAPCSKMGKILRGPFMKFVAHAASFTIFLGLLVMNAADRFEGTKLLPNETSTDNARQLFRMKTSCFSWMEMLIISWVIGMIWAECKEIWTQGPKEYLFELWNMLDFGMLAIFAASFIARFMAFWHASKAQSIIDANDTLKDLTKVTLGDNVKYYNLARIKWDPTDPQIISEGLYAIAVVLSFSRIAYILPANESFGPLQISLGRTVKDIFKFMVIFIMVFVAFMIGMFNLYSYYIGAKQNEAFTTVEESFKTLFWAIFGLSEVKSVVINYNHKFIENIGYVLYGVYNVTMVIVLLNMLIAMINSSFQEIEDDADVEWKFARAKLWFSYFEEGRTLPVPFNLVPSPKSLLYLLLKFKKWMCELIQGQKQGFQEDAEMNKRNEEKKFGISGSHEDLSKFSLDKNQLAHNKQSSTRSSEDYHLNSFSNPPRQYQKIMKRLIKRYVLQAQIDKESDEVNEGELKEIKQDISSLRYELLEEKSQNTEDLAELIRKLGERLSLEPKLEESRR
# Inward rectifier potassium channel 2 (Mus musculus), sequence (P35561 whole entry, looked up): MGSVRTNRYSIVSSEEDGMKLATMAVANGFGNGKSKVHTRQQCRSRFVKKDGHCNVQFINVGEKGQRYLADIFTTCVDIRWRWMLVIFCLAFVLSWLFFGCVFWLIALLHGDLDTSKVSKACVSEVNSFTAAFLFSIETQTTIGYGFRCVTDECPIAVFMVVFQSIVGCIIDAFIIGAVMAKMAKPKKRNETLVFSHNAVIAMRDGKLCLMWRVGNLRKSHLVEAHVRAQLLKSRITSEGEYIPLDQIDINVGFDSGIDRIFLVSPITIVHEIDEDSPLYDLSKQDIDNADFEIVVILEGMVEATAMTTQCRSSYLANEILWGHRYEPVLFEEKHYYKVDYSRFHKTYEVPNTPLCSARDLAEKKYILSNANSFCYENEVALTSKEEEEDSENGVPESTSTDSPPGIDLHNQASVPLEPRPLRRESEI
structure (smiles),measurement,setting,value
O=c1c2cc(Br)ccc2nc(-c2cccc(Cl)c2)n1O,outcome,[1],inactive
same,activation,[2],803% (active)
same,potentiation,[3],257% (active)
same,potentiation,[4],703% (active)
same,outcome,[5],inactive
Oc1c(Cl)cc(Cl)c(Cl)c1Cc1c(O)c(Cl)cc(Cl)c1Cl,activity over 3SD threshold,[6],-73.8%
same,outcome,[1],inactive
same,inhibition,[7],29.5% (active)
same,"activity change, negative = inhibition",[8],4.36% (active)
same,signal change vs control,[9],-19% (active)
same,membrane potential signal change,[10],2.04% (active)
same,inhibition,[11],96.7% (active)
same,outcome,[12],inactive
same,activation,[2],414% (active)
same,potentiation,[3],81.5% (active)
same,potentiation,[4],480% (active)
same,outcome,[5],inactive
CC(Nc1nc(N2CCCC2)nc2ccccc12)c1ccccc1 (stereo not given),outcome,[7],inactive
same,outcome,[8],inactive
same,outcome,[9],inactive
same,outcome,[10],inactive
same,outcome,[11],inactive
same,outcome,[12],inactive
Fc1cc(F)c2nc(Nc3nc4c(F)cccc4s3)sc2c1,outcome,[1],inactive
same,activation,[2],330% (active)
same,potentiation,[3],196% (active)
same,potentiation,[4],422% (active)
same,outcome,[5],inactive
CC(C)(C)C1CCC(C(=O)NCC(c2cccs2)N2CCOCC2)CC1 (stereo not given),activity over 3SD threshold,[6],-57.7%
same,outcome,[1],inactive
COc1ccc(NC(=O)CCCC2CCCCC2)c(OC)c1,outcome,[1],inactive
CCCCOc1ccc(CSC(=N)N)cc1[N+](=O)[O-],inhibition,[7],77.5% (active)
same,outcome,[8],inactive
same,outcome,[9],inactive
same,membrane potential signal change,[10],-186% (active)
same,outcome,[11],inactive
same,outcome,[12],inactive
Cc1ccc(CS(=O)(=O)c2ncc(Cl)c(C(=O)Nc3nnc(C)s3)n2)cc1,activity over 3SD threshold,[6],-51.4%
same,"current increase over 3SD of negative controls (%), hits give high values",[1],48.4% (active)
Cc1cc(C(=O)OCC(=O)Nc2ccc(F)c(F)c2)c(C)o1,outcome,[1],inactive

# Reference: PubChem BioAssay
